The list is not random: actives were taken first. Their share in the collection is about 0.69%.
Glioma ERSR ind = qHTS for Inducers of the Endoplasmic Reticulum Stress Response (ERSR) in Human Glioma: qHTS. U87-MG GRP78 promoter luciferase reporter, 16 h. Potency, µM, for the others: top-dose activation, actives largely listed as activators. hit rate 0.02% among 420,000; further: series mostly up to about 76 µM; % of control where 0% means no effect; nearly all actives have a fitted effect of over 35% in size
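Stably transfected U87-MG glioma cells carrying a GRP78-based luciferase sensor; 16 h compound incubation. Luminescence end-point read 10 min after Bright-Glo addition at room temperature.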
Abeta rescue = qHTS for compounds that reverse cellular toxicity of Amyloid beta (A-beta) peptide in yeast: Primary Screen; yeast expressing A-beta42, growth rescue, OD600, 48 h; response scale: 0% DMSO, 100% iron-clioquinol control; Potency, µM (top dose mostly 46.1 µM), hits mostly activators; hit rate 0.063% among 410,000; AID 1347071, 2019; further: nearly all actives have a fitted effect of over 55% in size
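Yeast A-beta toxicity model in growth medium with pinned compounds, 48 h at 30 C; growth read as absorbance at 600 nm. Normalized to FeCl3/clioquinol equimolar mix (positive) and DMSO (negative).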
PINK1 expr mod = A Quantitative High throughput Screen to Identify Chemical Modulators of PINK1 Expression | PINK1 immunofluorescence, high-content cytometry, 24 h | Potency, µM (highest dose often 76.6 µM), without a hit: at the highest dose activation (PINK1 increase), actives largely listed as activators | hit rate 0.2% among 410,000 | AID 624263, 2012; active means well fitted activation curve with a large enough effect; inconclusive means small, poorly fitted or top-dose-only effect; cell line not stated here; further: % of control where 0% means no effect; nearly all actives have a fitted effect of over 65% in size
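Decision-based qHTS: stable cells, 24 h exposure to five compound concentrations, CCCP as control. Fixed cells stained for PINK1 plus nuclear, mitochondrial and cell markers, cytometer read.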
FUS suppressor = qHTS for Suppressors of FUS Proteinopathy: Primary screen using FUS-linked yeast assay | S. cerevisiae FUS-expressing, growth rescue, OD600, 24 h | hit rate 0.24% among 390,000 | Potency, µM (titrated, usually from 76.6 µM), most hits filed as activators;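 further: plate controls were DMSO vehicle for no effect and reference control for full effect; nearly all actives have a fitted effect of over 55% in size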
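Absorbance at 600 nm, taken 24hr after compound addition, measured rescue of FUS-yeast growth at 30C. Induction used 2% galactose with seeding at OD 0.005. Controls: CP55940 from 92uM final, DMSO only.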
Vif-APOBEC3G blk = qHTS for Inhibitors of Vif-A3G Interactions: qHTS; hit rate 0.076% among 410,000; AID 602310, 2012; Potency, µM (titrated, usually from 46.1 µM), for the others: at the top dose activity, negative = active, actives largely listed as inhibitors; HeLa A3G-eYFP + Vif (tagged APOBEC3G with the HIV-1 protein that degrades it), YFP fluorescence, overnight; DNA dC->dU-editing enzyme APOBEC-3G (Homo sapiens), Q9HC16; further: on the % scale 0 is the no-effect control and ±100 the full control effect; nearly all actives have a fitted effect of over 60% in size
Target sequence (Q9HC16 whole entry, looked up): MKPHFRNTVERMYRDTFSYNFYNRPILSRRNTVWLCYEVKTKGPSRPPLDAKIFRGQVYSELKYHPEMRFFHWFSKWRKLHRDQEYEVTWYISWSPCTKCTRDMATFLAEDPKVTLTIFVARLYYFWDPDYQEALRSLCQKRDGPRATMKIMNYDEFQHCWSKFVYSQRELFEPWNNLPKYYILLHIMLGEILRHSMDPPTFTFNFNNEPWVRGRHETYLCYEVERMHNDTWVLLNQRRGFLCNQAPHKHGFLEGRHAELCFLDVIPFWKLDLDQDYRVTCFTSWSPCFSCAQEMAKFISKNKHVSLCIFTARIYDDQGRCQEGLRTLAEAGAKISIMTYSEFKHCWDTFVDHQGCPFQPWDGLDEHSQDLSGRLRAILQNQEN
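Read-out is eYFP fluorescence (Ex 488/Em 500-530) from Vif-expressing HeLa A3G-eYFP cells; more signal means A3G escaped Vif-mediated degradation. Cells plated overnight, compound pinned in, incubated overnight at 37 deg C.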
Vif-A3F inh = qHTS for Inhibitors of Vif-A3F Interactions: qHTS; HeLa A3F-eYFP + Vif (tagged APOBEC3F with the HIV-1 protein that degrades it), YFP fluorescence increase; Potency, µM (highest dose often 46.1 µM), inactives show top-dose activity, negative = active; hit rate 0.2% among 390,000; AID 602313, 2012; further: % of control where 0% means no effect; nearly all actives have a fitted effect of over 65% in size
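HeLa cells stably expressing Vif plus C-terminally eYFP-tagged A3F were seeded, incubated overnight at 37 deg C, dosed with compound, incubated overnight again at 37 deg C. Yellow fluorescence (Ex 488/Em 500-530) reported blocked Vif-mediated A3F-eYFP degradation.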
An asterisk follows results filed as active; i = inactive; ? = inconclusive; nt = not tested or not shown; ! = a repeat was not active; [ ] = dose if it differs, or a comment. Unless noted, the call rests on the fitted dose curve; in most records, active means well fitted curve in the direction sought with a large enough effect; inconclusive means small, poorly fitted or top-dose-only effect, or another doubt; inactive means no such curve, though single readings can be large; an effect the other way counts as inactive or inconclusive. Potency means the concentration at half of the fitted maximal effect.

SMILES	Glioma ERSR ind	Abeta rescue	PINK1 expr mod	FUS suppressor	Vif-APOBEC3G blk	Vif-A3F inh
CN1CC=C2C(C#N)=C(N)C(C#N)(C#N)[C@H](c3cccc(Cl)c3)C2C1 (stereo not given in full)	-4.9%	i	11.2µM*	i	-0.3%	?
CC1Nc2ncnc(N3CCN(c4ccccc4)CC3)c2N(Cc2ccc(Cl)cc2)C1=O (stereo not given)	-1.9%	i	1.7%	20µM*	-22.5%	6.5%
COc1cc(/C=C2\SC(=S)N(NC(=O)c3cccc(O)c3)C2=O)ccc1O	2.0%	i	8.1%	i	-14.9%	?
S=C(NCc1ccco1)N1CCN(c2cccc(Cl)c2)CC1	-0.8%	12.6µM*	0.5%	i	1.1%	2.9%
COc1ccccc1-c1ccnc(-n2ncc(C(=O)NCCc3cccnc3)c2C)n1	-3.1%	nt	-0.8%	nt	nt	nt
CC1CCCN(c2nc(-c3cccnc3)nc3scc(-c4ccccc4)c23)C1 (stereo not given)	0.4%	i	28.2µM*	i	-5.1%	-8.6%
NC(=S)Cc1nc(-c2ccc(Cl)cc2)cs1	-0.2%	6.31µM*	?	i	-19.7%	7.8%
COc1cc(CN2CCCC(n3cc(C(=O)N4CCCCC4)nn3)C2)cc2c1OCO2 (stereo not given)	-4.3%	nt	1.0%	nt	nt	nt
Cc1ccc(O)c(NC(=O)c2cc(-c3ccccc3Cl)on2)c1	?	i	1.2%	i	-4.8%	?
CCOC(=O)C1CCN(c2nc3c(S(=O)(=O)c4ccc(C)c(C)c4)nnn3c3ccc(Cl)cc23)CC1	1.2%	i	0.5%	?	-1.4%	2.3%
Cc1ccc(Cn2c(C(=O)O)c(CNCc3ccccc3Cl)c3ccc(C)cc32)cc1	-3.7%	i	-0.4%	i	1.5%	-8.4%
O=c1c2ccccc2n(Cc2ccco2)n1[C@@H](Cc1ccccc1)Cn1cc(-c2ccc(-c3ccccc3)cc2)nn1	nt	nt	nt	17.8µM*	nt	nt
CCNc1ccc(-c2nc(-c3ccncc3)no2)cc1[N+](=O)[O-]	-1.8%	i	14.1µM*	i	4.0%	0.8%
Cc1oc(-c2ccccc2NC(=O)C2CCCO2)nc1CNC(=O)c1cc(Cl)ccc1F (stereo not given)	-3.5%	nt	0.7%	nt	nt	nt
CCC1C(=O)NCCN1Cc1ccc2c(c1)CN(Cc1cccn1-c1ccc(Cl)cn1)CCO2 (stereo not given)	-3.1%	nt	1.8%	nt	nt	nt
COc1ccccc1Oc1nc2c(C)cccn2c(=O)c1/C=C(\C#N)c1nc2ccccc2[nH]1	-0.8%	i	25.1µM*	i	-22.5%	2.9%
Cc1cccc(N2CCN(C(=O)C3CCN(c4ncnc5c4nc4n5CCCCC4)CC3)CC2)c1C	-2.2%	i	5.2%	31.6µM*!	1.1%	1.6%
COc1ccccc1N=Nc1ccc(O)c2ncccc12	-0.2%	i	10.6%	i	0.4%	4.1%
Cc1ccccc1-n1c(SC(C)C(N)=O)nnc1-c1cccnc1 (stereo not given)	-2.4%	i	10µM*	i	-0.6%	-3.4%
COc1cccc(Nc2ncc3nc(-c4cn(C)c5ccccc45)c(=O)n(C[C@H]4CCCO4)c3n2)c1	-4.0%	nt	2.51µM*	nt	nt	nt
CCOc1ccc(Cn2c3ccc(OC)cc3c3nc4ccccc4nc32)cc1	-6.8%	i	16.8%	nt	?	11.2µM*
COc1cc(CNc2ncnc3c2ncn3[C@H]2CN(Cc3ccc(-c4ccccc4)cc3)C[C@@H](CO)O2)cc(OC)c1OC	-2.1%	i	0.5%	?	-1.1%	nt
OCCCNCc1cc2ccc(F)cc2nc1N1CCN(c2cccc(Cl)c2)CC1	-3.1%	nt	1.6%	nt	nt	nt
O=C1/C(=C\c2cc([N+](=O)[O-])ccc2O)SC(=S)N1Cc1ccc(Cl)cc1	-4.8%	i	14.1µM*	i	?	12.6µM*

Bioassay records: PubChem, National Center for Advancing Translational Sciences (NCATS)
